Assay results from PubChem BioAssay (Tox21).
Inconclusive results are not listed. Calls of active or inactive are those of the source. Unless noted, the call rests on the fitted dose curve; in most records, active means well fitted curve in the direction sought with a large enough effect in the repeat runs; inconclusive means weak or mixed curves; inactive means flat fitted curve, though single readings scatter.

Columns and labels:
[1] = qHTS assay to test for compound auto fluorescence at 535 nm (green) in HEK293 cells (AID 720680)
[2] = qHTS assay to test for compound auto fluorescence at 460 nm (blue) in HEK293 cell free culture (AID 720681)
In short: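 Compounds were added to cell-free DMEM with 10% FBS and fluorescence read directly. The blue channel used 405 nm excitation and 460 nm emission, with triamterene as the reference fluorophore.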

[3] = qHTS assay to test for compound auto fluorescence at 535 nm (green) in HEK293 cell free culture (AID 720682)
In short: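 Each library compound, or DMSO control, is added by pintool to medium alone, comprising DMEM and 10% FBS. Emission at 535 nm following 485 nm excitation is quantified against fluorescein.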

[4] = qHTS assay to test for compound auto fluorescence at 590 nm (red) in HEK293 cell free culture (AID 720683)
In short: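 Cell-free wells of DMEM with 10% FBS received compound, and intrinsic fluorescence was read at excitation/emission 540/590 nm. Values expressed as equivalence to Rose Bengal sodium.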

[5] = qHTS assay to test for compound auto fluorescence at 590 nm (red) in HepG2 cell free culture (AID 720684)
In short: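 Compounds are added to culture medium (MEM, 10% FBS) lacking cells, then fluorescence is read at excitation 540 nm, emission 590 nm, with Rose Bengal sodium as the equivalency standard.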

[6] = qHTS assay to test for compound auto fluorescence at 460 nm (blue) in HepG2 cell free culture (AID 720685)
In short: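 Compound (23 nL) or DMSO pinned into cell-free MEM with 10% FBS; blue fluorescence read at 405/460 nm excitation/emission, expressed as auto-fluorescence equivalency to triamterene.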

[7] = qHTS assay to test for compound auto fluorescence at 535 nm (green) in HepG2 cell free culture (AID 720686)
[8] = qHTS assay to test for compound auto fluorescence at 460 nm (blue) in HepG2 cells (AID 720687)
In short: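 HepG2 cells in MEM with 10% FBS, attached overnight at 37 C, were exposed to compound or DMSO for 1 hr at 37 C, 5% CO2. Blue fluorescence was read at 405/460 nm, with triamterene as reference fluorophore.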

[9] = biological target: Glucocorticoid receptor (Homo sapiens) (UniProt P04150); experiment: qHTS assay to identify small molecule agonists of the glucocorticoid receptor (GR) signaling pathway (AID 720691; active means well fitted activation curve with a large enough effect in the signal ratio in the repeat runs, not every such curve was filed as active; the % refers to the signal ratio)
In short: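 GR-bla HeLa cells (beta-lactamase reporter under glucocorticoid response element) were plated 4 h at 37 C/5% CO2, given compounds in DMSO, and incubated 18 h at 37 C. LiveBLAzer B/G FRET substrate was added for 2 h at room temperature, then fluorescence intensity read.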
On the % scale 0 is the no-effect control and ±100 the full control effect.

Glucocorticoid receptor (Homo sapiens), sequence (P04150 whole entry, looked up): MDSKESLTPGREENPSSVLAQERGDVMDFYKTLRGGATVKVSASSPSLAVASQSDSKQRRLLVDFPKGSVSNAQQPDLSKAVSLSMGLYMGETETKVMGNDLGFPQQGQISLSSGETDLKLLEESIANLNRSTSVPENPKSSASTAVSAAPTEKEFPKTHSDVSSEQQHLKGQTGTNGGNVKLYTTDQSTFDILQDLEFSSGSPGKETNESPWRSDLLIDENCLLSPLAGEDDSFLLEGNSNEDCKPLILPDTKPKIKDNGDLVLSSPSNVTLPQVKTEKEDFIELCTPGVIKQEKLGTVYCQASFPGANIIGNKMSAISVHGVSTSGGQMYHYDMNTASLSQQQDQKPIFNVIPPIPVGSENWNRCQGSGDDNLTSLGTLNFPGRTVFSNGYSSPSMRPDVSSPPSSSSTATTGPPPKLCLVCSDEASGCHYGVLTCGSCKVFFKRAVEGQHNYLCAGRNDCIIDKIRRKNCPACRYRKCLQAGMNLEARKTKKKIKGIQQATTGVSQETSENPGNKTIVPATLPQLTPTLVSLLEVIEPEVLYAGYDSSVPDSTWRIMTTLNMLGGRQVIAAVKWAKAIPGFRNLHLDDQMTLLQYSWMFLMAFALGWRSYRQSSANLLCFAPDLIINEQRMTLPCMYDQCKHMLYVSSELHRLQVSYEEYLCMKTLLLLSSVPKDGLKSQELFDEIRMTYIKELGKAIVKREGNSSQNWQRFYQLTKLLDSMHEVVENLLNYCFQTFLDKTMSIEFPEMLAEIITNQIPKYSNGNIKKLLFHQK

C1=C\CC/C=C\CC/1
inactive: outcome [1] | outcome [2] | outcome [3] | outcome [4] | outcome [5] | outcome [6] | outcome [7] | outcome [8]

CC(C)C(=O)c1ccccc1
inactive: outcome [1] | outcome [2] | outcome [3] | outcome [4] | outcome [5] | outcome [6] | outcome [7] | outcome [8]

Nc1cc(Cl)cc(S(=O)(=O)O)c1O
inactive: outcome [1] | outcome [2] | outcome [3] | outcome [4] | outcome [5] | outcome [6] | outcome [7] | outcome [8]

O=C1OC(=O)c2cc(Oc3ccc4c(c3)C(=O)OC4=O)ccc21
inactive: outcome [1] | outcome [2] | outcome [3] | outcome [4] | outcome [5] | outcome [6] | outcome [7] | outcome [8]

CC(C)(CO)[C@@H](O)C(=O)NCCCO
inactive: outcome [1] | outcome [2] | outcome [3] | outcome [4] | outcome [5] | outcome [6] | outcome [7] | outcome [8]

O=C(O)Cc1cccc(-c2cc(CCCCCCc3ccc(O[C@H]4O[C@H](CO)[C@@H](O)[C@H](O)[C@@H]4O)c(-c4cccc(CC(=O)O)c4)c3)ccc2O[C@H]2O[C@H](CO)[C@@H](O)[C@H](O)[C@@H]2O)c1
inactive: outcome [1] | outcome [2] | outcome [3] | outcome [4] | outcome [5] | outcome [6] | outcome [7] | outcome [8]

Nc1cc(C(=O)O)ccc1Cl
inactive: outcome [1] | outcome [2] | outcome [3] | outcome [4] | outcome [5] | outcome [6] | outcome [7] | outcome [8]

CCC1Nc2cc(Cl)c(S(N)(=O)=O)cc2S(=O)(=O)N1 (configuration not stated)
inactive: outcome [1] | outcome [2] | outcome [3] | outcome [4] | outcome [5] | outcome [6] | outcome [7] | outcome [8]

CNCc1ccccc1
inactive: outcome [1] | outcome [2] | outcome [3] | outcome [4] | outcome [5] | outcome [6] | outcome [7] | outcome [8]

CC(C)CCCC(C)CC=O (configuration not stated)
inactive: outcome [1] | outcome [2] | outcome [3] | outcome [4] | outcome [5] | outcome [6] | outcome [7] | outcome [8]

NS(=O)(=O)c1cc2c(cc1Cl)NC(C(Cl)Cl)NS2(=O)=O (configuration not stated)
inactive: fluorescence, % of fluorescein [1] 0.0129% [at 18.6 µM] | fluorescence, % of fluorescent control [2] -0.0271% [at 18.6 µM] | activity change [3] -0.0213% [at 18.6 µM] | fluorescence, % of fluorescent control [4] 0.0566% [at 18.6 µM] | fluorescence, % of Rose Bengal [5] -0.224% [at 18.6 µM] | fluorescence, % of fluorescent control [6] -0.0397% [at 18.6 µM] | fluorescence, % of fluorescein control [7] -0.0047% [at 18.6 µM] | fluorescence, % of fluorescent control [8] -0.0034% [at 18.6 µM]

CCC(=O)OCCC(C)CCC=C(C)C (configuration not stated)
inactive: outcome [1] | outcome [2] | outcome [3] | outcome [4] | outcome [5] | outcome [6] | outcome [7] | outcome [8]

CCN(CCO)c1cccc(C)c1
inactive: outcome [1] | outcome [2] | outcome [3] | outcome [4] | outcome [5] | outcome [6] | outcome [7] | outcome [8]

CC(=O)N(CC(O)CO)c1c(I)c(C(=O)NCC(O)CO)c(I)c(C(=O)NCC(O)CO)c1I (configuration not stated)
inactive: outcome [1] | outcome [2] | outcome [3] | outcome [4] | outcome [5] | outcome [6] | outcome [7] | outcome [8]

CCOC(=O)CCCCCCCCC(=O)OCC
inactive: outcome [1] | outcome [2] | outcome [3] | outcome [4] | outcome [5] | outcome [6] | outcome [7] | outcome [8]

Cc1nc2ccccc2c(=O)o1
inactive: outcome [1] | outcome [2] | outcome [3] | outcome [4] | outcome [5] | outcome [6] | outcome [7] | outcome [8]

O=C(Oc1ccccc1C(=O)O)c1ccccc1O
inactive: outcome [1] | outcome [2] | outcome [3] | outcome [4] | outcome [5] | outcome [6] | outcome [7] | outcome [8]

CCOC(=O)CC(CC(=O)OCC)(OC(C)=O)C(=O)OCC
inactive: outcome [1] | outcome [2] | outcome [3] | outcome [4] | outcome [5] | outcome [6] | outcome [7] | outcome [8]

CCCOCCOCCOCCO
inactive: outcome [1] | outcome [2] | outcome [3] | outcome [4] | outcome [5] | outcome [6] | outcome [7] | outcome [8]

CCCC(C)CC (configuration not stated)
inactive: outcome [1] | outcome [2] | outcome [3] | outcome [4] | outcome [5] | outcome [6] | outcome [7] | outcome [8]

C[Si]1(C)N[Si](C)(C)N[Si](C)(C)N1
inactive: outcome [1] | outcome [2] | outcome [3] | outcome [4] | outcome [5] | outcome [6] | outcome [7] | outcome [8]

CCCCC(C)C(=O)O (configuration not stated)
inactive: outcome [1] | outcome [2] | outcome [3] | outcome [4] | outcome [5] | outcome [6] | outcome [7] | outcome [8]

CC(CC(=O)O)CC(C)(C)C (configuration not stated)
inactive: outcome [1] | outcome [2] | outcome [3] | outcome [4] | outcome [5] | outcome [6] | outcome [7] | outcome [8]

C=C(C)[C@@H]1CC[C@@H](C)C[C@@H]1O
inactive: outcome [1] | outcome [2] | outcome [3] | outcome [4] | outcome [5] | outcome [6] | outcome [7] | outcome [8]

CC(C)COC(=O)/C=C/c1ccccc1
inactive: outcome [1] | outcome [2] | outcome [3] | outcome [4] | outcome [5] | outcome [6] | outcome [7] | outcome [8]

COC(=O)CCC(=O)O
inactive: outcome [1] | outcome [2] | outcome [3] | outcome [4] | outcome [5] | outcome [6] | outcome [7] | outcome [8]

CCCCC[Si](OCC)(OCC)OCC
inactive: outcome [1] | outcome [2] | outcome [3] | outcome [4] | outcome [5] | outcome [6] | outcome [7] | outcome [8] | Potency [9]
